The assay can be described thus: resazurin metabolic signal in HepG2 cells – cell-based, resazurin fluorescence, 24 h, PK04 Diversity Set, profiling panel (AID 1172). Also: test concentration not given here. To be noted: HepG2 viability, higher = more signal.
In turn, `C=CCC(OC(C)=O)[C@@H]1[C@@H](N(Cc2ccc(-c3ccccc3)cc2)C(=O)Cc2ccc(OC)cc2)c2cc(OCCCO)ccc2N1C(=O)c1ccc2ccccc2n1` (stereo not given in full) gave a z-score of 0.0252.
Consider `COc1ccc(C#Cc2ccc3c(c2)[C@]2(C(=O)N3)[C@H](C(=O)NC[C@H](O)c3ccccc3)[C@H]3C(=O)O[C@H](c4ccccc4)[C@H](c4ccccc4)N3[C@@H]2c2ccc(OCCO)cc2)cc1`, for which the z-score was -1.07.
The result for `COCCOC(=O)N1C(=O)[C@@]2(c3cc(C#CC4(O)CCCCCC4)ccc31)[C@H](C(=O)N1CCCCCCC1)[C@H]1C(=O)O[C@H](c3ccccc3)[C@H](c3ccccc3)N1[C@@H]2c1ccccc1OCCO` reads -0.449.
The figure for `COC(=O)c1ccc(OC)c(/C=C\CC(OC(C)=O)c2ccccc2)c1` (stereo not given) is 0.0209; for `Cc1ccc([C@H]2C(C(=O)O)=C[C@@H](C)N2S(=O)(=O)c2ccc(C)cc2)cc1` it is -0.534.
As for `NCCCCCCNC(=O)[C@H]1C[C@H]2C(=O)NCC(=O)N2[C@H]1c1cccc(OCCO)c1`, the z-score stood at 0.583.
Take `COc1ccc(CCN2C(=O)[C@@]3(Cc4ccccc42)c2ccccc2C(=O)N(Cc2ccccc2Cl)[C@H]3c2ccc(CO)cc2)cc1`: the z-score is -0.349.
Turning to `C=CC[C@@H](OC(=O)Nc1ccc(OC)cc1)c1ccc(O)c2ccccc12`, the z-score is -1.07.
The figure for `CC(C)C[C@@H]1NC(=O)[C@@H]2C[C@H](C(=O)NCCCCCC[N+](C)(C)C)[C@H](c3ccc(O)cc3)N2C1=O` is -0.219.
The figure for `O=C1C=CC(=O)[C@@H]2CC(COc3ccccc3)=C3[C@@H](CCc4ccccc4)OB(O)C[C@@H]3[C@H]12` is -0.814; for `CN(C)CCCCNC(=O)[C@H]1C[C@H]2C(=O)N[C@@H](Cc3ccccc3)C(=O)N2[C@H]1c1ccc(O)cc1` it is -0.0562.
The figure for `CCCC[C@H]1OB(O)C[C@H]2C1=C(C)C[C@H]1C(=O)N(Cc3ccccc3)C(=O)[C@H]12` is 0.589.
The compound `C=C[C@@H](COC(C)=O)N(Cc1ccc([N+](=O)[O-])cc1)S(=O)(=O)c1ccc(Br)cc1` returned a z-score of 0.835.
For the compound `COc1ccc([Si](C)(C)[C@@H]2[C@@H](CCn3cc([C@H](O)c4ccccc4)nn3)O[C@]3(C(=O)N(Cc4ccc(N5C(=O)c6cccc7cccc5c67)cc4)c4ccccc43)[C@H]2C)cc1`, the z-score was -0.651.
The figure for `CC(C)(C)OC(=O)CC[C@@]1(C(=O)NCCN2CCOCC2)N=C(c2ccc(OCCCO)cc2)O[C@@H]1c1ccccc1` is -0.781; for `O=C1O[C@@H](c2ccccc2)[C@@H](c2ccccc2)N2[C@@H](c3ccccc3OCCO)[C@]3(C(=O)Nc4ccc(C#CC5(O)CCCCCC5)cc43)[C@@H](C(=O)Nc3nc4ccccc4s3)[C@H]12` it is -0.592.
For the compound `COCCOC(=O)N1C(=O)[C@@]2(c3cc(C#CCNC(N)=O)ccc31)[C@H](c1ccc(OCCO)cc1)N1[C@H](c3ccccc3)[C@H](c3ccccc3)OC(=O)[C@H]1[C@@H]2C(=O)N1CCc2cc(OC)c(OC)cc2C1`, the z-score was 0.358.
For `CCOC(=O)C[C@H]1[C@H](OC(=O)c2ccc(C(=O)c3ccccc3)cc2)[C@@H](NC(=O)C2CCCCC2)c2cc(OCCCO)ccc2N1C(=O)c1ccccc1`, the z-score was -0.341.
The result for `CC(C)=CCCC(C)=CC(O)C1C=CC2C(=O)N(c3ccccc3)C(=O)C2N1Nc1ccccc1` (stereo not given) reads -1.4.
As to `COC(=O)[C@@]1(Cc2ccc(OC)cc2)[C@H]2c3cc(C(=O)N4CCCC4)n(CCc4c[nH]c5cc(F)ccc45)c3C[C@H]2CN1C(=O)c1ccccc1`, the z-score is -0.679.
The result for `Cc1ccc(F)cc1S(=O)(=O)N[C@@H]1CCN(Cc2ccc(-c3ccccc3)cc2)C1` reads -0.603; that for `COC(=O)[C@@]1(Cc2ccc(OC)cc2)[C@H]2c3cc(C(=O)N(C)C)n(Cc4c(OC)[nH]cc(C)c4=O)c3C[C@H]2CN1C(=O)c1ccccc1`, -0.672.
On to `[N-]=[N+]=Nc1ccccc1[C@H]1OC(c2ccc(OCCCO)cc2)=N[C@@]1(CCS(=O)(=O)c1ccccc1)C(=O)O`, for which the z-score was determined as 0.181.
On to `COC(=O)c1ccc(C(O)C2C=CC3C(=O)N(C)C(=O)C3N2NC(=O)OC(C)(C)C)o1` (stereo not given), for which the z-score is -0.784.
As to `CC=CC(O)C1C=CC2C(=O)N(c3ccccc3)C(=O)C2N1Nc1ccc(C(C)C)cc1` (stereo not given), the z-score is -1.76.
The result for `O=C1C[C@@](C(=O)NC2CC2)(c2ccc([N+](=O)[O-])cc2)[C@@H](c2ccc(CO)cc2)N1CC12CC3CC(CC(C3)C1)C2` reads -0.494; that for `COc1ccc(C(O)C2C=CC3C(=O)N(C)C(=O)C3N2Nc2ccccc2)cc1OCc1ccccc1` (stereo not given), 0.043.
The result for `[N-]=[N+]=NCc1ccccc1C[C@@]1(C(=O)N2CCOCC2)N=C(c2ccc(OCCCO)cc2)O[C@@H]1c1ccccc1CN=[N+]=[N-]` reads -0.638; that for `CN1C(=O)C2C=CC(C(O)c3ccccn3)N(Nc3ccccc3)C2C1=O` (stereo not given), -1.03; that for `COc1ccc(C#Cc2ccc3c(c2)[C@]2(C(=O)N3)[C@H](c3ccc(O)cc3)N3[C@H](c4ccccc4)[C@H](c4ccccc4)OC(=O)[C@H]3[C@@H]2C(=O)N2CCCCCCC2)cc1`, -0.527.
Regarding `O=C1OCCC=C[C@H]2OC34C=CCN(Cc5ccccc5)C(=O)[C@H]3N(CCCCCO)C(=O)[C@@H]4C12` (stereo not given in full), the z-score amounted to 1.12.
The result for `COC(=O)C(CC#Cc1ccc2c(c1)[C@]1(C(=O)N2)[C@H](C(=O)NC[C@H](O)c2ccccc2)[C@H]2C(=O)O[C@H](c3ccccc3)[C@H](c3ccccc3)N2[C@@H]1c1ccc(OCCO)cc1)C(=O)OC` reads 0.0416.
The result for `COCCOC(=O)N1C(=O)[C@@]2(c3cc(C#CCNC(N)=O)ccc31)[C@H](c1ccc(O)cc1)N1[C@H](c3ccccc3)[C@H](c3ccccc3)OC(=O)[C@H]1[C@@H]2C(=O)NC[C@H](O)c1ccccc1` reads -0.197; that for `COC(=O)[C@@]1(Cc2ccccc2)[C@H]2c3cc(C(=O)N4CCCC4)n(Cc4ccc(C)o4)c3C[C@H]2CN1C(=O)c1ccccc1`, -1.59.
Regarding `COCC(=C=CC[C@H](O)c1ccc(OCCO)cc1)C[C@H](O)c1cc(Cl)cc(Cl)c1O`, the z-score turned out to be 0.751.

(Values after PubChem BioAssay.)
